These results are taken from PubChem BioAssay (NCI).

Test systems include HT29 colon; SNB-75 CNS; U251 CNS; PC-3 prostate; SK-MEL-5 melanoma; UACC-62 melanoma; LOX IMVI melanoma; SK-MEL-28 melanoma; SK-MEL-2 melanoma; EKVX NSCLC; SN12C renal; UO-31 renal; TK-10 renal; ACHN renal; CAKI-1 renal; A498 renal; CCRF-CEM leukemia; MOLT-4 leukemia; SR leukemia; SNB-19 CNS.
Experiment in all cases: NCI-60 one-dose screen, 48 h (100 = growth as untreated, 0 = no growth, -100 = all killed)
Common to all, as to conditions: 10 µM unless noted

SMILES strings stand for the structures. About 83,000 compounds went through this panel and 20% of them were active in at least one assay; those are over-represented in the sample as a whole.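 Interpretation: 100, growth as untreated; towards 0, rising growth inhibition; 0, no net growth; 0 to -100, cell death. Compounds scoring below 10 were considered active.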 Values without a mark were called inactive. Active and inactive are the calls of the source.

For `COc1ccc2c(c1)C(=O)c1c-2c(=O)n(CCCCCCC(=O)NO)c2ccccc12`, the growth was 3.51% (active) in the experiment on HT29 colon; 29.7% with SNB-75 CNS; -58.8% (active) with U251 CNS; -8.27% (active) with PC-3 prostate; -85.7% (active) with SK-MEL-5 melanoma; -55.5% (active) with UACC-62 melanoma. Besides, the growth in the experiment on LOX IMVI melanoma is -82% (active); in the experiment on SK-MEL-28 melanoma it was -18% (active); in the experiment on SK-MEL-2 melanoma, 10.4%; in the experiment with EKVX NSCLC it was 31.3%; in the experiment on SN12C renal, 8.66% (active); in the experiment with UO-31 renal, -33.8% (active). Moreover, the growth in the experiment with TK-10 renal is -9.14% (active); in the experiment with ACHN renal, -57.8% (active); with CAKI-1 renal, -55.4% (active); in the experiment on A498 renal, -67.8% (active); in the experiment on CCRF-CEM leukemia it was -7.49% (active); in the experiment on MOLT-4 leukemia, 4.43% (active). Further, in the experiment with SR leukemia, the growth was 5.2% (active).

For the molecule `Cc1nc2cc(NC(=O)CN3CCN(CCN4C(=O)c5cccc6cccc(c56)C4=O)CC3)ccc2s1`, the growth in the experiment with HT29 colon was 33.6%; with SNB-75 CNS, 57.1%; in the experiment on SNB-19 CNS, 44.7%; in the experiment on SK-MEL-5 melanoma, 39.4%; in the experiment with UACC-62 melanoma, 62.5%; with LOX IMVI melanoma, 39.9%. Also, the growth in the experiment on SK-MEL-28 melanoma was 86.4%; in the experiment with SK-MEL-2 melanoma it was 73%; with EKVX NSCLC, 69.9%; with SN12C renal, 39.8%; with UO-31 renal, 53.6%; with TK-10 renal, 87.9%. Further, the growth was 33.9% with ACHN renal; 72.9% in the experiment with CAKI-1 renal; 31.7% in the experiment with CCRF-CEM leukemia; 9.64% (active) with MOLT-4 leukemia; 22% in the experiment with SR leukemia.

As for `Cc1c(C)c(N2C(=O)C=CC2=O)c(C)c(C)c1N1C(=O)C=CC1=O`, the growth is 110% in the experiment with HT29 colon; 101% in the experiment with SNB-75 CNS; 97.3% in the experiment on SNB-19 CNS; 109% in the experiment on SK-MEL-5 melanoma; 106% in the experiment with UACC-62 melanoma; 81.6% in the experiment with SK-MEL-28 melanoma. Further, the growth with SK-MEL-2 melanoma is 109%; with EKVX NSCLC, 101%; with SN12C renal, 104%; with UO-31 renal, 53.7%; with TK-10 renal it was 119%; in the experiment on ACHN renal, 108%. The growth was 101% in the experiment with CAKI-1 renal, 78.2% with A498 renal and 72.4% in the experiment on MOLT-4 leukemia.

Regarding `O=C(/C(=C/c1ccc([N+](=O)[O-])cc1)c1ccccc1)c1ccccc1`, the growth is 44.1% in the experiment on HT29 colon; 70.6% in the experiment on SNB-75 CNS; 75.9% with SNB-19 CNS; 59.1% with PC-3 prostate; 43.6% in the experiment with SK-MEL-5 melanoma; 5.01% (active) with LOX IMVI melanoma. For the same molecule, the growth was 97.9% with SK-MEL-28 melanoma; 24.9% with SK-MEL-2 melanoma; 35.1% in the experiment with SN12C renal; 43.1% in the experiment on UO-31 renal; 40.9% in the experiment with ACHN renal; 48.6% with CAKI-1 renal. Further, the growth in the experiment on A498 renal is 77%; in the experiment with CCRF-CEM leukemia, 0.582% (active); with MOLT-4 leukemia it was -2.9% (active); with SR leukemia, 0.152% (active).

In the case of `O=C(/C=C/c1cc2ccccc2[nH]c1=O)c1ccc(O)cc1`, the growth is 55.5% in the experiment with HT29 colon; 40.3% in the experiment on SNB-75 CNS; 57.4% with SNB-19 CNS; 96.1% in the experiment on SK-MEL-5 melanoma; 83.8% with UACC-62 melanoma; 26.8% with LOX IMVI melanoma. Besides, the growth was 99.9% in the experiment on SK-MEL-28 melanoma; 83.7% in the experiment with SK-MEL-2 melanoma; 87.5% with EKVX NSCLC; 47.5% with SN12C renal; 45.6% in the experiment on UO-31 renal; 50.1% in the experiment with TK-10 renal. The growth in the experiment with ACHN renal is 66.2%; with CAKI-1 renal it was 40.9%; with A498 renal, 56.2%; with MOLT-4 leukemia, 30.9%; with SR leukemia, -0.193% (active).

Take `COc1cc2c(-c3nc4cc(Cl)c(F)cc4s3)cc(=O)oc2c(C)c1OC`: the growth in the experiment on HT29 colon was -80% (active); in the experiment with SNB-75 CNS, -90.3% (active); with SNB-19 CNS it was 34.7%; in the experiment on PC-3 prostate, 19.2%; with SK-MEL-5 melanoma, -84.2% (active); in the experiment with LOX IMVI melanoma, -73.5% (active). Moreover, the growth in the experiment with SK-MEL-28 melanoma was -28.6% (active); with SK-MEL-2 melanoma it was -82.2% (active); in the experiment with SN12C renal, -73.8% (active); in the experiment on UO-31 renal it was -94.4% (active); with ACHN renal, -83.8% (active); in the experiment on CAKI-1 renal, -78.5% (active). In addition, the growth was 8.7% (active) in the experiment with A498 renal, -72.5% (active) in the experiment on CCRF-CEM leukemia and -43% (active) in the experiment with MOLT-4 leukemia.

As for `O=C(/C(=N/O)S(=O)(=O)c1ccccc1)c1cccs1`, the growth was 107% in the experiment on HT29 colon; 92.6% in the experiment with SNB-75 CNS; 100% in the experiment on SNB-19 CNS; 97.7% with PC-3 prostate; 104% in the experiment with UACC-62 melanoma; 111% in the experiment on SK-MEL-28 melanoma. Further, the growth in the experiment with SN12C renal is 101%; in the experiment on UO-31 renal, 96.8%; in the experiment with TK-10 renal, 89.5%; with ACHN renal, 112%; in the experiment with CAKI-1 renal it was 103%; with A498 renal, 103%. Also, the values for the growth in the experiment with CCRF-CEM leukemia, in the experiment with MOLT-4 leukemia and in the experiment on SR leukemia were 98.5%, 104% and 85.9%, respectively.

On to `Nc1ccc(C2=NN(c3ccccc3)C(c3ccc(Cl)cc3)C2)cc1` (stereo not drawn), for which the growth with HT29 colon was 19.5%; with SNB-75 CNS, 72.8%; in the experiment with SNB-19 CNS it was 78.1%; in the experiment on PC-3 prostate, 80.9%; in the experiment with UACC-62 melanoma, 89.5%; in the experiment on SK-MEL-28 melanoma, 105%. Moreover, the growth was 76.9% in the experiment on SN12C renal; 55.1% in the experiment on UO-31 renal; 74.2% in the experiment with TK-10 renal; 82.1% in the experiment with ACHN renal; 80.9% with CAKI-1 renal; 74.7% in the experiment with A498 renal. In addition, the values for the growth with CCRF-CEM leukemia, with MOLT-4 leukemia and with SR leukemia were 64.2%, 62.4% and 2.52% (active), respectively.

Regarding `CCN1C(=O)c2ccc3c4c(ccc(c24)C1=O)C(=O)N(CCCNCc1ccccc1OC)C3=O`, the growth is -48.8% (active) with HT29 colon; -71.5% (active) in the experiment on SNB-75 CNS; -64.1% (active) in the experiment with SNB-19 CNS; 0.702% (active) with PC-3 prostate; -88.3% (active) in the experiment with UACC-62 melanoma; 3.31% (active) in the experiment with SK-MEL-28 melanoma. Besides, the growth in the experiment with SN12C renal is -91.6% (active); in the experiment on UO-31 renal, -42.5% (active); in the experiment with TK-10 renal it was -28.3% (active); in the experiment on ACHN renal, -67.1% (active); in the experiment on CAKI-1 renal, -11.4% (active); in the experiment with A498 renal, -80.7% (active). The growth was -42.3% (active) with CCRF-CEM leukemia, -51.7% (active) in the experiment with MOLT-4 leukemia and -42% (active) in the experiment with SR leukemia.

As for `CCN1CCN(c2cc(-c3cn[nH]c3-c3cc(C)cc(OC)c3)nc(-c3cccnc3)n2)CC1`, the growth is 33.4% in the experiment on HT29 colon; 75.9% in the experiment on SNB-75 CNS; 48.3% in the experiment on U251 CNS; 100% in the experiment on PC-3 prostate; 81.9% in the experiment with SK-MEL-5 melanoma; 102% in the experiment with UACC-62 melanoma. In addition, the growth is 56.7% in the experiment on LOX IMVI melanoma; 87.4% in the experiment on SK-MEL-28 melanoma; 93.6% with SK-MEL-2 melanoma; 106% in the experiment with EKVX NSCLC; 85% with SN12C renal; 45.8% in the experiment with UO-31 renal. The growth with TK-10 renal was 105%; in the experiment on ACHN renal, 73.7%; in the experiment with CAKI-1 renal, 73.7%; in the experiment on A498 renal it was 15.1%; in the experiment on CCRF-CEM leukemia it was 84.5%; in the experiment with MOLT-4 leukemia, 52%. Also, the growth with SR leukemia is 7.69% (active).
